# Dicer inh = blocks human Dicer maturation of pre-miR-21; 47,000 tested, 6% active; z-score at 25 µM; cat-ELCCA pre-miR-21 Dicer processing, chemiluminescence; stronger effect = higher value; in the data active means z-score above about 3, passing the limit was not always enough;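 further: plate controls were vehicle for no effect and no enzyme for full effect; higher signal means more uncleaved substrate so more Dicer inhibition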
# * hit, by the source's call. Shown is part of a subset that was picked to be rich in hits.
SMILES,Dicer inh
N#CC(C(=O)c1ccccc1Cl)=C1SCCCS1,-0.64
Cc1cc(=O)n2ncnc2n1CC(=O)N/N=C/c1ccc([N+](=O)[O-])cc1,0.64
Cc1ccc(C2Nc3ccccc3NC3=C2C(=O)CC(c2ccc4c(c2)OCO4)C3)s1 (stereo unspecified),5.42*
CCCCOC(=O)Nc1ccc(N(CC)CC)cc1,2.02
COc1ccc(C(=O)CSc2nc(N)cc(=O)[nH]2)cc1C,47.5
O=C(O)CCC(=O)c1ccc2c(c1)OCCCO2,1.2
COc1ccccc1Nc1nc(Nc2ccccc2OC)nc(N2CCOCC2)n1,0.22
COc1cc(S(=O)(=O)Nc2cccnc2)ccc1F,0.84
Nc1c(Cl)cc(-c2noc(-c3cccs3)n2)cc1Cl,-1.79
Cc1nnc2n1N=C(c1ccc(CC(C)C)cc1)C(C)S2 (stereo unspecified),-0.13
CCc1ccc(C)nc1NC(=O)c1snnc1C,0.19
COc1ccc(OC)c(C2Nc3c(C)cccc3-c3cc(C)nn32)c1 (stereo unspecified),-1.33
O=S(=O)(Nc1cccc2ccccc12)c1cccs1,2.37
CC(/C=C/c1ccccc1)=N\OC(=O)NC(C)C,-0.54
CCN1C(=O)C2(/C(=C(/O)c3ccc(C)c(F)c3)C(=O)C(=O)N2CCCN(C)C)c2ccccc21 (stereo unspecified),2.57
COc1nc2c(c(-c3ccc(C(F)(F)F)cc3)c1C#N)CCc1ccccc1-2,-1.77
CC(C)NC(=O)c1cc2n(n1)C(C(F)(F)F)CC(c1cccs1)N2 (stereo unspecified),0.9
CCCSc1ccc([N+](=O)[O-])c(NC(=O)c2nn(-c3ccccc3)nc2C)c1,-0.71
Cc1coc(C)c1C(=O)CC1(O)C(=O)N(C)c2ccccc21 (stereo unspecified),3.4*
COc1cccc(C2Nc3cc(C)c(C)cc3NC3=C2C(=O)CC(C)(C)C3)c1O (stereo unspecified),0.41
COC(=O)c1sccc1N/N=C/c1c(F)cccc1Cl,-1.64
CN(C)c1ccc(C(=O)c2ccccc2C(=O)O)c(O)c1,3.25*
CC(=N\Nc1c(Cl)cc(Cl)cc1Cl)/C(=N\O)C(=O)Nc1ccccc1,3.03*
O=C(O)CSC1(SCC(=O)O)CCCCC1,-0.48

# Bioassay records: PubChem BioAssay, Center for Chemical Genomics, University of Michigan
